PubChem BioAssay AID2284381 (EPA ToxCast)
Records with an inconclusive call do not appear. Calls of active or inactive are those of the source. The calls were made as follows: active = hit-call score of the fitted dose curve at least 0.9, where 1 is the maximum; inconclusive = response in the unintended direction; inactive = score below 0.9.

The compounds below were run on Japanese medaka Retinoid X Receptor beta (RXRb), gene 100125505 (assay: ATG_jmRXRb_EcoTox2: Attagene TRANS-FACTORIAL EcoTox-2 HepG2 Assay for Japanese medaka Retinoid X Receptor beta (RXRb)).
Description: ATG_EcoTox2 is a cell-based, multiplexed assay created by modifying the existing Attagene TRANS-FACTORIAL system to include a panel of nuclear receptors from some or all the following species: human (Homo sapiens), african clawed frog (Xenopus laevis), rainbow trout (Oncorhynchus mykiss), japanese medaka (Oryzias latipes), and zebrafish (Danio rerio). The ECOTOX2-FACTORIAL format uses HepG2, a human liver cell line, with measurements taken at 24 hours after chemical dosing in a 24-well plate. ATG_jmRXRb_EcoTox2 is one of 29 assay components calculated in the ATG_EcoTox2 assay. It is designed to make measurements of mRNA induction, a form of inducible reporter, as detected with fluorescence intensity signals by Reverse transcription polymerase chain reaction (RT-PCR) and Capillary electrophoresis technology.The assay endpoint ATG_jmRXRb_EcoTox2 was analyzed in the positive analysis fitting direction relative to DMSO as the negative control and baseline of activity. Using a type of inducible reporter, measures of mRNA for gain-of-signal activity can be used to understand the reporter gene at the transcription factor-level as they relate to the gene RXRb. Furthermore, this assay endpoint can be referred to as a primary readout, because this assay has produced multiple assay endpoints where this one serves a reporter gene function. To generalize the intended target to other relatable targets, this assay endpoint is annotated to the nuclear receptor intended target family, where the subfamily is non-steroidal.
Human liver HepG2 cells are transiently transfected with multiple reporter transcription units (MRTUs) in 6-well plates using FuGene 6 reagent (Roche; 3 ml FuGene/1 mg DNA). The MRTU constructs are regulated by a cis-regulating element (promoter). Each RTU expresses a GAL4-UAS that regulates the transcription of a nearby target reporter gene sequence. A major difference between the CIS and TRANS system is that in CIS activities of endogenous TFs are measured, whereas the TRANS assay evaluates changes in activities of exogenous, chimeric NR-Gal4 proteins. […] At the end of 24 hour incubation, total RNA was isolated using TriZol reagent (Invitrogen). The isolated RNA is then reverse-transcribed using oligo(dT) primer and Mo-MLV reverse transcriptase (Invitrogen) with DNAse I (Ambion) treatment for 30 min. The one-tenth of the produced cDNA was amplified by PCR using Taq DNA polymerase (Invitrogen) and two reporter sequence-specific primers. The PCR products were fluorescently labeled by primer extension with 6-arboxyfluorescein (6-FAM) 5'-labeled reporter sequence-specific primer (2 min at 95 C, 20 s at 68 C and 10 min at 72 C) and these products were digested with 5U of HpaI (New England Biolabs) for 2h at 37 C. The fragments were purified using Qiaquick PCR columns (Qiagen), analyzed on an ABI 3130xL genetic analyzer (Applied Biosystems) with peak positions identified by using a set of X-rhodamine (ROX)-labeled MapMarker1000 molecular weight standards (BioVentures). The raw capillary electrophoresis data was processed using Attagraph software (Attagene).

Q: With `CC(C)(Oc1ccc(C2CC2(Cl)Cl)cc1)C(=O)O` (stereo not given) as the compound, how does the outcome read?
A: inactive

Q: How did the AC50 turn out when `CN(CCOc1ccc(CC2SC(=O)NC2=O)cc1)c1ccccn1` (stereo not given) was run?
A: 12.9 µM (active)

Q: `C=C(c1ccc(C(=O)O)cc1)c1cc2c(cc1C)C(C)(C)CCC2(C)C` was tested. Which AC50 did it give?
A: 0.00302 µM (active)

Q: For `CC(C)(Oc1ccc(Cl)cc1)C(=O)O`, which outcome is on record?
A: inactive

Q: `Cc1cccc(Nc2cc(Cl)nc(SCC(=O)O)n2)c1C` was tested. Which AC50 did it give?
A: 27.4 µM (active)

Q: `Cc1ccc(C)c(OCCCC(C)(C)C(=O)O)c1` was tested. Which AC50 did it give?
A: 50 µM (active)

Q: `C[C@@H]1C[C@H]2[C@@H]3CCC4=CC(=O)C=C[C@]4(C)[C@@]3(F)[C@@H](O)C[C@]2(C)[C@@]1(O)C(=O)COP(=O)(O)O` was tested. Which outcome did it give?
A: inactive

Q: `CC(c1cc2ccccc2s1)N(O)C(N)=O` (stereo not given) was tested. Which outcome did it give?
A: inactive

Q: `CC(C)(Oc1ccc(CCNC(=O)c2ccc(Cl)cc2)cc1)C(=O)O` was tested. Which outcome did it give?
A: inactive

Q: Which outcome does the source give for `Cc1nc(-c2ccc(C(F)(F)F)cc2)sc1C(=O)NCc1ccc(OC(C)(C)C(=O)O)cc1` here?
A: inactive
